PubChem BioAssay (Tox21)
Records with an inconclusive call do not appear. Entries that show only a call come without a potency. Activity calls are given as the source filed them. Calls follow the shape of the dose curve; as a rule, active = well fitted activation curve with a large enough effect in the signal ratio in the repeat runs (not every such curve was filed as active); inconclusive = weak or mixed curves; inactive = flat fitted curve, though single readings scatter; the % refers to the signal ratio.

Experiment: qHTS assay to identify small molecule agonists of H2AX (AID 1224845)
Details: CHO-K1 phospho-H2AX Ser139 HTRF, 3 h; series mostly up to 154 µM
Excerpt: National Center for Advancing Translational Sciences [NCATS]
NIH Chemical Genomics Center [NCGC]
U.S. Environmental Protection Agency [EPA]
National Institutes of Environmental Health Sciences [NIEHS]
National Toxicology Program [NTP]
U.S. Food and Drug Administration [FDA]
HTRF phospho-H2AX (Ser139) assay (Cisbio Bioassays, US) enables the quantitative detection of the histone variant H2AX when phosphorylated on serine 139. When double-stranded DNA breaks, either by ionizing radiation or endogenous physiological processes, H2AX becomes phosphorylated at Ser139. This phospho-Ser139 serves as a sensitive biomarker for the detection of such breaks, localizing the site of DNA repair. So, HTRF phospho-H2AX Ser139 is a pertinent assay to study genome stability, the cell cycle, DNA repair, and it serves as a biomarker for cancer, and to understand aging. Wild type CHO-K1 cells were used to identify the inducers of Phospho-H2AX Ser 139 from the Tox21 10K compound collections.
Tox21 Assay Protocol Summary:
The CHO-K1 cells suspended in culture medium containing 10% FBS were dispensed at 1000 cells/ 3 ul/well in 1536-well white wall/solid bottom plates (Greiner Bio-One North America, NC) using a Multidrop Combi (Thermo Fisher Scientific Inc., Waltham, MA). After the assay plates were incubated at 37C overnight, 23 nl of compounds at 15 concentrations (from 5-48 columns) or positive control (from 1 to 4 columns) were transferred to the assay plates using a Pintool station (Wako, San Diego, CA) into each well resulting in a final DMSO concentration of 0.76%. After 3hr incubation at 37C, 1 uL/well Supplemented Lysis buffer (diluted 100 fold blocking reagent in lysis buffer) (HTRF Phospho-H2A.X (S139) Assay kit from Cisbio US Inc., Bedford, MA) was added using a Flying Reagent Dispenser (FRD) (Aurora Discovery, CA). After 10sec spin at 1000 rpm in a plate centrifuge, the assay plates were incubated at room temperature for 30 min. Then followed by the addition of 1 uL/well detection buffer (containing a mixture of two antibodies, one labeled with cryptate, Anti pH2AX (S139)-K and another labeled with d2, Anti H2AX-d2) using FRD. After incubation at room temperature for 24 hr, the time resolved fluorescence at excitation 320 nm and emissions at 665 nm and 620 nm was measured using an Envision plate reader (PerkinElmer, Waltham, MA).

SMILES	Potency
CC(Oc1cccc(Cl)c1)C(=O)O (stereo not given)	inactive
O=C(O)c1cc(Cl)ccc1Cl	inactive
CCCCCCCCn1sccc1=O	inactive
COc1cc(CC#N)cc(OC)c1OC	inactive
CCCSP(=S)(OCC)Oc1ccc(SC)cc1 (stereo not given)	inactive
CC(C)(c1ccccc1)c1cc(-n2nc3ccccc3n2)c(O)c(C(C)(C)c2ccccc2)c1	inactive
CN1C(=O)CN=C(c2ccccc2)c2cc([N+](=O)[O-])ccc21	inactive
Cc1ccccc1	inactive
O=C(O)CCCOc1ccc(Cl)cc1Cl	inactive
CCC(C)Cl (stereo not given)	inactive
CCOP(=O)(SC(C)CC)N1CCSC1=O (stereo not given)	inactive
CCc1ccccc1N	inactive
CC(C)CCCCCCCOC(=O)c1ccccc1C(=O)OCCCCCCCC(C)C	inactive
CC(C)[C@@H](C(=O)O[C@@H](C#N)c1cccc(Oc2ccccc2)c1)c1ccc(Cl)cc1	inactive
CCCC[N+]1(C)[C@@H]2CC(OC(=O)[C@H](CO)c3ccccc3)C[C@H]1[C@@H]1O[C@@H]12 (stereo not given in full)	inactive
O=C(O)C(F)(F)C(F)(F)C(F)(F)C(F)(F)C(F)(F)C(F)(F)C(F)(F)C(F)(F)F	inactive
Cc1nc(N(C)C)nc(OC(=O)N(C)C)c1C	inactive
Cc1nnc(-c2ccccc2)c(=O)n1N	inactive
CCC(=O)O[C@@H]1C=C2CCC3C(CCC4(C)C3CC[C@@H]4OC(=O)CC)C2CC1 (stereo not given in full)	inactive
O=P(OCC(Br)CBr)(OCC(Br)CBr)OCC(Br)CBr (stereo not given)	inactive

SMILES	Potency
CCOP(=S)(S)OCC	inactive
C[N+](C)(C)CC1CO1 (stereo not given)	inactive
CC(C)(C)N(NC(=O)c1ccc(Cl)cc1)C(=O)c1ccccc1	inactive
CCOC(C(=O)OCCN(C)C)(c1ccccc1)c1ccccc1	inactive
Oc1cccc(Cl)c1	inactive
C[N+](C)(C)CCOC(=O)C(O)(c1ccccc1)c1ccccc1	inactive
CC(C)OC(=O)Cc1ccccc1	inactive
C#CC(O)(C=CCl)CC (stereo not given)	inactive
CCC1(C2=NCCN2)Cc2ccccc2O1 (stereo not given)	inactive
O=CC=O	inactive
CCCCC(CC)CO[N+](=O)[O-] (stereo not given)	inactive
CC(O)CN1CCN(CC(=O)[O-])CCN(CC(=O)[O-])CCN(CC(=O)[O-])CC1.[Gd+3] (stereo not given)	inactive
CC1(C)CC(=O)CC(C)(C)N1[O]	inactive
Cc1cnc(C2=NC(C)(C(C)C)C(=O)N2)c(C(=O)O)c1 (stereo not given)	inactive
COc1cc(CC(C)N)c(OC)cc1Br (stereo not given)	inactive
NP(N)(=O)NC(=O)c1ccc(F)cc1	inactive
CCC1(CC)C(=O)NC(=O)NC1=O	inactive
Nc1cccc2ccccc12	inactive
C=CC(=O)OCC	inactive
O=[N+]([O-])O[C@H]1CO[C@H]2[C@@H]1OC[C@H]2O[N+](=O)[O-]	inactive
